Shown are actives, neighbours in structure and some others; about 1.5% of the full set was active somewhere.
AID504770: E. coli YBA685 growth inhibition, screen for V. cholerae RctB inhibitors; E. coli YBA685 rctB-dependent plasmid, OD600 growth, 3 h; stronger effect = lower value; z-score (no concentration beside the values); 130,000 compounds, 0.27% hits; in the data active = z-score below about -2, passing the limit was not always enough
MbtI inh: inhibitors of Mycobacterium tuberculosis siderophore enzyme MbtI; purified MbtI enzyme, fluorescence intensity read-out; inhibition, % (no concentration beside the values); 100,000 compounds, 0.89% hits; AID 493033; in the data active = inhibition mostly above about 56%, no sharp cut-off; inactive = mostly below about 77%
Target sequence (P9WFX0 whole entry, looked up): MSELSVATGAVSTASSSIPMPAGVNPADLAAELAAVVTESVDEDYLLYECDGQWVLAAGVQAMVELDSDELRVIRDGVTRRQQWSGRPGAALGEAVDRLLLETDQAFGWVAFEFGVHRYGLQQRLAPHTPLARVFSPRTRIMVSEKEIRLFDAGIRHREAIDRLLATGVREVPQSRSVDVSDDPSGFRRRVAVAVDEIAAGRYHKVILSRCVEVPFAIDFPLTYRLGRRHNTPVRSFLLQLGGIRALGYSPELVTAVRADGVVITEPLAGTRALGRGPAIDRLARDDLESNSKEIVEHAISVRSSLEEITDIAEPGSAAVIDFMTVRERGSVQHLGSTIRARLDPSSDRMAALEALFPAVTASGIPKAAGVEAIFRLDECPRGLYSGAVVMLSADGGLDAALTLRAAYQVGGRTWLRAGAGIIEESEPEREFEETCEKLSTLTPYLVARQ
Mtb MenB inh: blocks the Mycobacterium tuberculosis MenB enzyme; MenB enzyme assay, absorbance read-out; inhibition, % (concentration not given with the values); 100,000 compounds, 0.43% hits; P9WNP5; in the data active = inhibition above about 21%, passing the limit was not always enough
PV pol inh: poliovirus RNA polymerase inhibition; P03300; poliovirus polymerase elongation, fluorescence polarization; stronger effect = lower value; % elongation, % (compound at 16.7 µg/mL); 150,000 compounds, 0.66% hits; in the data active = % elongation below about 90%
* marks the source's active call; other numbers are inactive results; nt = no result shown.

SMILES | AID504770 | MbtI inh | Mtb MenB inh | PV pol inh
Cc1n[nH]c(=O)nc1NCC1CCCO1 (stereo not given) | -0.4 | nt | nt | nt
CC1CN(c2nnc(-c3cccs3)c3ccccc23)CC(C)O1 (stereo not given) | -2.5* | -6 | 2 | 105
CC1=NN(C)c2nc3c(c(=O)n(C)c(=O)n3C)n2C1 | -0.4 | 25 | -6 | 101
CNC(=S)NCCN1C(=O)S/C(=C\c2cccnc2)C1=O | -3* | 2 | -24 | 105
COC(=O)c1c(-c2cccs2)csc1NC(=O)COc1ccccc1 | nt | nt | nt | 66*
[N-]=[N+]=c1c(=O)ccc2c(=O)c3ccccc3c(=O)c1=2 | -6.3* | -3 | -45 | 82*
O=C(c1cccc(S(=O)(=O)N2CCc3ccccc32)c1)N1CCCCC1CO (stereo not given) | 0.05 | 6 | 11 | 102
O=C1c2ccccc2C(=O)N1CCc1nn2c(-c3cccnc3)nnc2s1 | -0.4 | 87* | 9 | 100
Cc1ccc(CCNC(=O)c2cc(=O)[nH]c3ccc(S(=O)(=O)N4CCCC4)cc23)cc1 | -0.1 | 3 | -20 | 102
CCOc1cc(-c2noc(CCCC(=O)Nc3cccc(C)c3C)n2)cc(Br)c1OC | -0.95 | 13 | 3 | 101
O=C(CCN1c2ccccc2Sc2ccccc21)NC1=NCCS1 | 0.1 | -19 | -9 | 85*
O=C1c2ccccc2C(=O)N1c1ccccc1 | 0.75 | 1 | -34 | 101
Cc1ccc(C(=O)CSC2=NCCCCC2)cc1 | -0.85 | 16 | 33* | 93
C=CC1=C(C(=O)O)N2C(=O)[C@@H](NC(=O)/C(=N\O)c3csc(N)n3)[C@H]2SC1 (stereo in doubt) | -5.1* | -4 | 0 | 100
CC(C)(C)c1cs/c(=N/c2ccccn2)n1-c1ccc(Cl)cc1 | 0.35 | -11 | -6 | 102
COc1ccc(C(=O)NCCc2nc(-c3ccccc3Cl)no2)cc1OC | 0.45 | -5 | -19 | 102
CN(C)/C=C1/C=C(c2ccccc2)OC1=S | 2.9 | 80* | -168 | 99
COC(=O)c1cc(-c2cc(OC)c(OC)c(OC)c2)nn1-c1ccccn1 | -0.85 | 0 | -6 | 101
Cc1cc(C(=O)NC2CCCCCC2)no1 | -0.4 | -10 | -3 | 106
O=C1c2ccccc2C(=O)c2c1oc1c3c(ccc21)OCN(C1CCS(=O)(=O)C1)C3 (stereo not given) | -1.4 | -5 | -8 | 87*
COC(=O)c1c(NC(=O)/C(C#N)=C/c2ccco2)sc(C)c1C | 0.3 | 82* | -12 | 95
O=C(CC1OC(=O)c2ccccc21)c1ccccn1 (stereo not given) | 0.1 | nt | nt | nt
CCC(C)NC(=O)c1nc2c(nnn2Cc2ccccc2Cl)c(=O)[nH]1 (stereo not given) | -0.2 | -1 | -12 | 104
Cc1ccc(S(=O)(=O)N=C2C=CC(=O)C=C2)cc1 | -0.5 | 96* | 9 | 103
Cc1ccc(C)c(SCC(=O)NC(C)C(c2ccccc2)N2CCOCC2)c1 (stereo not given) | 1 | 2 | nt | 88*
SMILES | AID504770 | MbtI inh | Mtb MenB inh | PV pol inh
O=C(c1ccc(CS(=O)c2ccccc2)o1)N1CCN(c2ccccc2)CC1 (stereo not given) | -0.25 | 8 | -2 | 100
O=c1[nH]c(CN2CCOCC2)nc2ccccc12 | -0.8 | -1 | -13 | 70*
O=C(c1ccccc1)c1ccccc1NC(=O)c1ccccc1C(=O)O | nt | nt | nt | 112
Cc1oc2ncn(C)c(=O)c2c1C(=O)OCc1c(F)cccc1Cl | -0.05 | 3 | -21 | 108
c1ccc(-c2noc(-c3ccccc3)n2)cc1 | 1.3 | 0 | nt | nt
CC(C)c1ccc(-n2c(=O)[nH]c3ccccc3c2=O)cc1 | -0.1 | 46 | -25 | 73*
FC(F)(F)c1ccc(=S)[nH]c1 | -0.15 | 93* | -43 | 111
O=C(Oc1ccccc1-c1nnco1)c1ccc(C(F)(F)F)cc1 | -0.55 | -104 | -80 | 105
CCn1c(-c2cc(OC)ccc2OC)csc1=Nc1ccc(O)cc1 | -0.15 | 66* | -37 | 87*
CCOc1ccc(-c2nc(-c3cc(C)n(C)c3C)cs2)cc1OC | 1.2 | -4 | -14 | 143
CC(=O)c1ccc(NC(=O)CSc2ccc3nc(-c4ccccc4)cn3n2)cc1 | nt | nt | nt | 108
CCC(Sc1nc2c(c(=O)[nH]1)CCC2)C(=O)Nc1cccc(OC)c1 (stereo not given) | -1.1 | 96* | 5 | 102
COC(=O)CSC1=NC(=O)/C(=C/c2ccc(OC)cc2)S1 | -0.9 | nt | -81 | 146
CC(C)Oc1ccccc1CN | 1 | 3 | 32* | 101
Cc1ccc(S(=O)(=O)NCCSc2cc(C(F)(F)F)nc3ccccc23)cc1 | 0.4 | -1 | 1 | 103
CCn1cc2c(n1)-c1c(oc(C(=O)Nc3ccc(Br)cc3F)c1C)CC2 | nt | nt | nt | 53*
CCOC(=O)C1CCN(c2c(C(=O)c3ccc(C)cc3)cnc3ccc(F)cc23)CC1 | nt | nt | nt | 80*
N=C1C(c2ccccc2)=C(O)CN1CC1CCCO1 (stereo not given) | 0.45 | -3 | -23 | 104
CC1CCc2c(sc3ncnc(SCc4ccco4)c23)C1 (stereo not given) | 0.35 | 0 | -4 | 97
CCCCn1c(SCc2cc(=O)n3ccsc3n2)nc2cc(S(N)(=O)=O)ccc21 | 0.8 | 28 | 4 | 103
C1CNC(C23CC4CC(CC(C4)C2)C3)=N1 | -0.8 | 0 | -1 | 102
Clc1ccccc1C1N(Cc2ccccc2)CCN1Cc1ccccc1 | 0.15 | -8 | -20 | 100
CC(C)(C)NCc1ccc(-c2ccccc2)o1 | 0.05 | 8 | 12 | 100
NC(CC(=O)O)c1cccc(O)c1 (stereo not given) | 1.8 | 3 | -8 | 99
Cc1nnc(NCc2ccco2)s1 | 0.25 | 6 | -7 | 99
SMILES | AID504770 | MbtI inh | Mtb MenB inh | PV pol inh
CCOc1ccc2c(c1)-c1c(ss/c1=N\NC(=O)c1cccnc1)C(C)(C)N2 | -0.75 | 31 | -42 | 98
O=C1OC(c2ccccc2)=C/C1=C/c1ccccc1 | 1 | nt | nt | nt
O=C(NC1CCCCC1)c1sc(=S)n2c1[nH]c(=O)c1ccccc12 | 1.9 | 96* | 2 | 98
CC(=O)NCCC(=O)N1CCCSC1=Nc1c(C)cccc1C | 0.05 | -4 | -3 | 88*
CN1C(=O)NC(=O)/C(=C/c2ccc(F)cc2)C1=O | 0.65 | 11 | -60 | 98
NC(=O)CCS(=O)(=O)c1ccccc1 | -1.1 | -1 | -19 | 105
CC(=O)NC1=CC(=O)c2nonc2C1=O | -9.2* | 47 | nt | nt
O=C(NCCN1CCN(C(=O)c2cccc(C(F)(F)F)c2)CC1)c1cccc(C(F)(F)F)c1 | 0.3 | nt | nt | nt
O=Nc1sc2ccc3ccccc3c2c1O | 0.1 | 69* | -5 | 95
COc1ccc2[nH]cc(C(=O)CSc3nnc(-c4ccoc4)c(-c4ccoc4)n3)c2c1 | 1.2 | 75* | -62 | 102
COC(=O)N(c1ccccc1)P1(=S)OCCO1 | 1.1 | 102* | 37* | 96
CN1CCC(N(C)C(=O)c2cc3c(s2)CCCC3)CC1 | -0.45 | -9 | nt | 103
COc1ccc(OCC(=O)Sc2ccc(Cl)cc2)cc1 | -0.2 | nt | -20 | 81*
CCOCCCNc1n[nH]c(=S)s1 | -0.55 | 93 | -2 | 88*
COc1ccc(CC(=O)Nc2ccc(-c3nnc4n3CCCCC4)cc2)cc1 | -0.7 | -11 | -11 | 106
O=c1[nH]c(CSc2ccccn2)nc2ccsc12 | 0.65 | 96* | -22 | 128
O=C(Oc1ccc(C=Nc2ccccc2Br)cc1)c1ccccn1 | 0.65 | nt | nt | nt

Assay outcomes: PubChem, ICCB-Longwood Screening Facility, Harvard Medical School
